The list is not random: actives were taken first. Their share in the collection is about 1.3%.
Phagocytosis inh – macrophage phagocytosis inhibition; J774A.1 macrophage IgG-bead phagocytosis, imaging; inhibition, % at 5 µM; actives 0.07% (n = 110,000); AID 1029;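 active means inhibition above the mean of the plate negative controls plus 5 SD, cut at about 13% in these data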;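 further: phagocytic index as fraction of beads internalized from green versus red external bead signal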
S1P2 agonist – agonists of human S1P2 receptor; S1P2-expressing cell line, agonist reporter read-out; actives 0.46% (n = 97,000); activation, % at 4.5 µM; O95136; in the data active means activation above about 16%
GALR2 blocker – blocks the human galanin receptor 2; O43603; GALR2-expressing cells, antagonist mode; inhibition, % at 4 µM; actives 0.39% (n = 140,000); AID 828; in the data active means inhibition above about 27%;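 further: cells stimulated with galanin 1-16 at roughly its EC80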
Target sequence (O43603 whole entry, looked up): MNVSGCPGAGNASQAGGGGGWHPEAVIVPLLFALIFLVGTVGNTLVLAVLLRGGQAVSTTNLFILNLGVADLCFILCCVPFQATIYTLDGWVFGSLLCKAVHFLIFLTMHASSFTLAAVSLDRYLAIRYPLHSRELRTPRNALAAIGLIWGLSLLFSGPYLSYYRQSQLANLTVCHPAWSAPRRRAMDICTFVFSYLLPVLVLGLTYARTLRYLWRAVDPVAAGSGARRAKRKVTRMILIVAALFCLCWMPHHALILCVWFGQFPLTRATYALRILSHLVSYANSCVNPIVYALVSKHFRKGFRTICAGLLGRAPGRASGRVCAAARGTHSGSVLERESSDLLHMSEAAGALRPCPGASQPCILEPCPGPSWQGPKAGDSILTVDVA
S1P2 antag – S1P2 (human) receptor antagonism; actives 0.21% (n = 97,000); O95136; cell-based S1P2 antagonist assay, inhibition at 5 uM; inhibition, % at 5 µM; in the data active means inhibition above about 45%;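 further: CRE beta-lactamase reporter cells expressing human S1P2 stimulated with S1P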
GALR2 agonist – agonists of human galanin receptor 2 (GALR2). activation, % (test concentration not listed). GALR2-expressing cells, agonist activation read-out. actives 0.48% (n = 140,000). O43603. AID 803; in the data active means activation above about 5%, passing the limit was not always enough
Of the large screens only hits and unclear results are named; the others gave an inactive call; [ ] = remark or other dose.

COc1ccc(C2=Nn3c(nnc3-c3ccco3)SC2)cc1OC	S1P2 agonist 40.3 (no result: Phagocytosis inh)
CCOCCCNS(=O)(=O)c1ccc(-n2cnnn2)c(OC)c1	none (no result: Phagocytosis inh)
COc1ccc(CCNC(=O)Cn2cc(C(F)(F)F)cc(Cl)c2=O)cc1OC	none (no result: S1P2 agonist, S1P2 antag)
COc1ccc(/C=N/NC(=O)C2c3ccccc3Oc3ccccc32)c(OC)c1	none
O=C(Nc1ccc(-c2nc3ccc(NC(=O)c4cccs4)cc3[nH]2)cc1)c1cccs1	GALR2 blocker 28
Cc1cc(SCC#N)n2nc(C)c(-c3ccc(Cl)cc3)c2n1	S1P2 agonist 38.9
COC(=O)/C(=C/Nc1ccccc1)[N+](=O)[O-]	none
CCn1c(C)cc(/C=C2/NC(=O)N(CC(=O)Nc3cccc(C)c3)C2=O)c1C	GALR2 agonist 8.0 (no result: S1P2 agonist, S1P2 antag)
Cc1cccc(NC(=S)c2nc3ccccc3s2)c1	none
COc1ccc(C2=Nn3c(nnc3-c3ccccc3OC)SC2)cc1OC	S1P2 agonist 33.6, GALR2 blocker 30.1 (no result: Phagocytosis inh)
C=CCn1c(SCC(=O)NC(=O)NCc2ccco2)nc2sc(C)c(C)c2c1=O	GALR2 agonist 6.2
CSCCC(NC(=O)c1ccccc1)C(=O)N/N=C(\C)c1ccccc1 (configuration not stated)	none (no result: Phagocytosis inh, S1P2 agonist, S1P2 antag)
Cc1cc(C)n(-c2nc(NCCCO)c3c4c(sc3n2)CCCC4)n1	GALR2 agonist 36
CCCNC(=O)CN(c1cccc(F)c1)S(C)(=O)=O	none (no result: S1P2 agonist, S1P2 antag)
CC(=O)Oc1cc2oc(=O)cc(C)c2cc1OC(C)=O	GALR2 agonist 6.0
CCCCS(=O)(=O)/C=C\C1C2C=CC(C2)C1S(=O)(=O)CCCC (configuration not stated)	none
Nc1nc(Br)c2c(F)cccc2c1-c1ccc(Cl)cc1	S1P2 agonist 38, GALR2 agonist 13 (no result: Phagocytosis inh)
Cc1nn(-c2ccccc2)c(N2CCCC2)c1/C=N/n1cnc2scc(-c3ccccc3)c2c1=O	none
CN(C)/C=C(\C(=O)c1ccc(F)cc1F)c1nnnn1-c1ccccc1	none (no result: S1P2 agonist, S1P2 antag)
O=c1c2c(-c3ccccc3)csc2ncn1/N=C/c1c2ccccc2cc2ccccc12	S1P2 agonist 18
O=C(CSc1nnc(-c2cccnc2)o1)Oc1ccccc1	Phagocytosis inh 26[artifact]
Cc1cc(N2CCN(c3nc4ccccc4s3)CC2)n2ncnc2n1	S1P2 antag 50.6 (no result: Phagocytosis inh)
CCOC(=O)C1=C(C)Nc2sc(C(=O)c3ccc(C)cc3)c(N)c2C1c1ccc(C(=O)OC)cc1 (configuration not stated)	GALR2 agonist 5.5 (no result: S1P2 agonist, S1P2 antag)
CCCCCOC(=O)c1[nH]c2c(c1C)C(=O)CC(c1ccco1)C2 (configuration not stated)	GALR2 blocker 35.5 (no result: Phagocytosis inh, S1P2 agonist, S1P2 antag)
CCOc1ccc(N(CC(=O)Nc2ccccc2C(=O)N2CCOCC2)S(=O)(=O)c2ccc(F)cc2)cc1	none (no result: S1P2 agonist, S1P2 antag)
O=C(OC[C@@H]1CCCN2CCCC[C@H]12)c1cc2ccccc2oc1=O	none (no result: S1P2 agonist, S1P2 antag)
COc1ccc(N(CC(=O)N/N=C/c2ccc(-c3ccc([N+](=O)[O-])cc3)o2)S(=O)(=O)c2ccc(C)cc2)cc1Cl	S1P2 antag 50.4
Cc1ccc(C(C(=O)NC2CCCCC2)N2CCC3(CC2)OCCO3)cc1 (configuration not stated)	none
Cc1ccc(S(=O)(=O)N/N=C/c2cccc([N+](=O)[O-])c2)cc1	none (no result: S1P2 agonist, S1P2 antag)
Cc1ccc(NC(=O)CN(C)CC(=O)Nc2ccc(N3CCOCC3)cc2)c([N+](=O)[O-])c1	none (no result: S1P2 agonist, S1P2 antag)
O=C(CCn1c(=S)[nH]c2cc3c(cc2c1=O)OCO3)N1CCc2ccccc2C1	none
Cc1ccccc1-n1c(=O)c(C#N)cc2c(=O)n3ccccc3nc21	S1P2 agonist 63, GALR2 agonist 74
CC(C)OCC1CC(CC(=O)NC(=S)Nc2cccc([N+](=O)[O-])c2)C(=O)O1 (configuration not stated)	S1P2 agonist 47.1 (no result: Phagocytosis inh)
CCOC(=O)C1=C(C)Nc2sc(C(=O)c3ccc(F)cc3)c(N)c2C1c1ccc(C(=O)OC)cc1 (configuration not stated)	none (no result: S1P2 agonist, S1P2 antag)
COc1ccc(Nc2ccnc(Nc3ccc(OC)cc3)n2)cc1	none (no result: S1P2 agonist, S1P2 antag)
O=C(Nc1ccc2nc(-c3cccs3)[nH]c2c1)c1cccs1	none
O=C(NC(=O)c1cccc(OC(F)(F)C(F)F)c1)OC1CCS(=O)(=O)C1 (configuration not stated)	GALR2 agonist 5.7 (no result: S1P2 agonist, S1P2 antag)
CCCN(CCC)c1nc(N)c(C#N)c(CC#N)c1C#N	S1P2 agonist 16
C=CCn1cnc2scc(-c3ccc(C)cc3)c2c1=O	none
CCCCC(CC)Cn1c(N)c(C#N)c2nc3ccccc3nc21 (configuration not stated)	S1P2 agonist 50, GALR2 agonist 35
Brc1ccc(-c2ccc(/C=N/Nc3nncc(-c4ccccc4)n3)o2)cc1	none
Cc1noc(C)c1C(=O)OC(C)C(=O)Nc1ccc(S(=O)(=O)NC(C)C)cc1 (configuration not stated)	none (no result: S1P2 agonist, S1P2 antag)
O=C(Nc1nccs1)c1ccc2c(=O)n3c(nc2c1)CCCCC3	none (no result: S1P2 agonist, S1P2 antag)
COc1ccc(Nc2nc(N3CCCCC3)c3ccccc3n2)cc1	S1P2 antag 56 (no result: Phagocytosis inh)
c1ccc2nc3c(nc2c1)[nH]c1ccccc13	none (no result: S1P2 agonist, S1P2 antag)
COC(=O)c1cc(OC)c(OC)cc1NC(=O)c1ccco1	none (no result: S1P2 agonist, S1P2 antag)
CCOc1ccc(NS(=O)(=O)c2cc(NC(=O)c3cccc(C)c3)ccc2Cl)cc1	none (no result: S1P2 agonist, S1P2 antag)
CCc1ccc(N2C(=O)CC(N3CCC(C(=O)OC)CC3)C2=O)cc1 (configuration not stated)	S1P2 agonist 27.2
CN(C)c1ccc(/C=N/NC(=O)CN(c2ccccc2Cl)S(C)(=O)=O)cc1Br	S1P2 agonist 16.6 (no result: Phagocytosis inh)
COc1cc(C)c(/C=C(\C#N)C(=O)Nc2cccc(C)c2)cc1C(C)C	none (no result: S1P2 agonist, S1P2 antag)
O=C(CSc1nc2c(c(=O)n1-c1ccc(Cl)cc1)SCC2)N1CCOCC1	S1P2 agonist 21
CC1(c2ccc(Cl)cc2Cl)OCC(Cn2ccnc2)O1 (configuration not stated)	none
Cc1ccc(-n2ncc3c(N4CCCC4)ncnc32)c(C)c1	none (no result: Phagocytosis inh)
COc1ccc(Nc2nc(Nc3ccc(OC)cc3)nc(-n3[nH]c(=O)c(C)c3C)n2)cc1	GALR2 agonist 73.0
CC(C)CCNc1nc(-c2ccco2)c2c(c1C#N)CCCC2	S1P2 agonist 36.8
O=[N+]([O-])C(=C1Nc2ccccc2N1)/C(Cl)=C(/Cl)Br	none (no result: S1P2 agonist, S1P2 antag)
C=CCNS(=O)(=O)c1nc(C)c(Cl)c(C)c1C#N	Phagocytosis inh 27 (no result: S1P2 agonist, S1P2 antag)
CCC(=O)N1COC[C@@H]1Cc1ccccc1	none (no result: S1P2 agonist, S1P2 antag)
CCOC(=O)c1cc(-c2ccc3c(c2)OCCO3)nc2c1c(C)nn2CCC#N	GALR2 agonist 7.1
CSc1cc(-c2ccc(Cl)cc2)n(Cc2ccccc2)c(=O)c1C#N	GALR2 agonist 438.3
CCCCS(=O)(=O)/C=C\C=C/S(=O)(=O)CCCC	GALR2 blocker 104.4, S1P2 antag 97.1
c1ccc(-c2c3ccccc3nc3[nH]c4ccccc4c23)cc1	GALR2 agonist 5.0 (no result: Phagocytosis inh, S1P2 agonist, S1P2 antag)
CCCN1CCC(NC(=O)Nc2ccc(OC)c(OC)c2)CC1	S1P2 agonist 35.0
N#Cc1c(NCCN)nc(-c2ccco2)c2c1CCCC2	S1P2 agonist 20.2
CCOc1ccc(OCC)c(NC(=O)CSc2nc3c(c(=O)n(C)c(=O)n3C)n2C(C)C)c1	S1P2 agonist 25.6
Cc1cc(Cl)ccc1OCCCC(=O)N/N=C/c1cccc([N+](=O)[O-])c1	none (no result: S1P2 agonist, S1P2 antag)
COc1ccc2c(c1)c1nnc(SC)nc1n2C	none (no result: Phagocytosis inh)
